Among all 310,000 compounds or so, about 14,000 (4.5%) showed an effect of 50% or more. The effect is printed as a negative number. The full list was thinned out, with strong results kept by preference.
Each compound was assayed against human ether-à-go-go-related gene (hERG) potassium channel (human, UniProt Q12809) (assay: primary screen, population patch clamp on CHO cells stably expressing hERG; higher = less effect of the substance).
human ether-à-go-go-related gene (hERG) potassium channel, sequence (Q12809 whole entry, looked up): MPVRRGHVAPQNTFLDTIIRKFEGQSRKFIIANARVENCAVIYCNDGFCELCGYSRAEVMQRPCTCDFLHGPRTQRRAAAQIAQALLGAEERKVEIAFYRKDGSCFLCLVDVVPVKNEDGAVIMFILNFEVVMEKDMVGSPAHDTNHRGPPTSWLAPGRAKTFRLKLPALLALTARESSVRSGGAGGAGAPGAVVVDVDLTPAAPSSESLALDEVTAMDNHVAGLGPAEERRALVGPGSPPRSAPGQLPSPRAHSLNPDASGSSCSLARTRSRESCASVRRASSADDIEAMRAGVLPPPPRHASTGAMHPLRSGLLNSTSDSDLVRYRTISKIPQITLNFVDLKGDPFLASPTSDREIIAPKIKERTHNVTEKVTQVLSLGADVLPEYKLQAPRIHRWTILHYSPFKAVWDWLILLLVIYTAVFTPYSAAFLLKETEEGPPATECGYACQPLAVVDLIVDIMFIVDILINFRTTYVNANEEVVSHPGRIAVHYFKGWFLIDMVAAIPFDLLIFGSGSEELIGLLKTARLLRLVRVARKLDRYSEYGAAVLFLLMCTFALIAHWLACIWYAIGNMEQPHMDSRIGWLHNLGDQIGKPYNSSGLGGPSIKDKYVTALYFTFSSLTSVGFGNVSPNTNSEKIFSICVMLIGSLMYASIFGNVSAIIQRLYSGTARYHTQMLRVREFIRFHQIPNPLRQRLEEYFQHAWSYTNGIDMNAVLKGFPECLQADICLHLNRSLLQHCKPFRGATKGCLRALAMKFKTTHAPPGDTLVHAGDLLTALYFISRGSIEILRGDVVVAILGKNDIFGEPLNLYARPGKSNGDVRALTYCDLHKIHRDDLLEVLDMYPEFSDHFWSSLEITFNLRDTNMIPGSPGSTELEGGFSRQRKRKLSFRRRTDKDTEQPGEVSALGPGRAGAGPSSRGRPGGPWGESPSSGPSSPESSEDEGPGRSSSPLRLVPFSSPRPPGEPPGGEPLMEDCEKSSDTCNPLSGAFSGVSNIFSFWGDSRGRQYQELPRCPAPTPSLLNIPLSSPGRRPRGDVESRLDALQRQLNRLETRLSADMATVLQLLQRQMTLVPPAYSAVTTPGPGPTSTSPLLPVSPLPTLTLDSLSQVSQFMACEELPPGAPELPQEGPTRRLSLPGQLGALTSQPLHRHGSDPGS
For `CCN(CC(=O)NCc1ccc(Cl)cc1)S(=O)(=O)c1ccc(F)cc1`, the “hERG current change (%, negative = inhibition) at 10uM” value was -19.1%. With `Cc1c(C#N)c(NC(=O)CCl)n(Cc2ccc(F)cc2)c1C` the “hERG current change (%, negative = inhibition) at 10uM” value was 12.8%. In the case of `O=C(CNS(=O)(=O)c1ccc(F)cc1)N1CCN(c2ccccc2)CC1`, the “hERG current change (%, negative = inhibition) at 10uM” value is reported as -11.7%. With `CCOCCCNC(=O)c1cc(Sc2nnc(C)s2)nc2ccccc12` the “hERG current change (%, negative = inhibition) at 10uM” value was -2.23%. `Cc1cc(C)c(C)c(S(=O)(=O)N[C@@H](C)C(=O)OCc2cc(=O)n3cc(Br)ccc3n2)c1C` was tested, and the “hERG current change (%, negative = inhibition) at 10uM” value was -47%. In the case of `COc1ccc(OC)c(NS(=O)(=O)c2ccc3c(c2)n(C)c(=O)n3C)c1`, the “hERG current change (%, negative = inhibition) at 10uM” value is reported as -5.85%. `O=C(c1ccc(Cl)cc1)N1CCN(C(=O)C2CCCCC2)CC1` was tested, and the “hERG current change (%, negative = inhibition) at 10uM” value was -2.89%. `COc1ccc(OC)c(NC(=O)CCNS(=O)(=O)c2cc(Br)cnc2N)c1` was tested, and the “hERG current change (%, negative = inhibition) at 10uM” value was -14.9%. For `O=[N+]([O-])c1ccc(N2CCN(c3ccccc3Cl)CC2)cn1`, the “hERG current change (%, negative = inhibition) at 10uM” value was -34.3%. For `COc1ccc(-n2c(Cc3cccn3C)nnc2SCC(=O)Nc2cc(Cl)ccc2OC)cc1`, the “hERG current change (%, negative = inhibition) at 10uM” value was -97.9%. In the case of `CC(C)(C)c1cc(NC(=O)c2cccc([N+](=O)[O-])c2)no1`, the “hERG current change (%, negative = inhibition) at 10uM” value is reported as 3.8%. `COC(=O)c1ccc(Cn2nc(-c3ccc(C)cc3)ccc2=O)cc1` was tested, and the “hERG current change (%, negative = inhibition) at 10uM” value was 23.5%. In the case of `CCOCCn1c(CN(Cc2ccccc2)Cc2ccccc2)nc2c1c(=O)n(C)c(=O)n2C`, the “hERG current change (%, negative = inhibition) at 10uM” value is reported as -45.6%. With `Cc1ccc(OCC(=O)N2CCN(c3nnc(-c4ccccc4)c4ccccc34)CC2)cc1` the “hERG current change (%, negative = inhibition) at 10uM” value was -61.5%. In the case of `CCN1CCc2c(sc(NC(=O)c3ccc(S(=O)(=O)N4CC(C)OC(C)C4)cc3)c2C(N)=O)C1` (centres unmarked), the “hERG current change (%, negative = inhibition) at 10uM” value is reported as -54.5%. With `Cc1cc(C(=O)CSc2nc(N)cc(=O)[nH]2)c(C)n1CCc1ccc(F)cc1` the “hERG current change (%, negative = inhibition) at 10uM” value was 1.93%. With `O=C(C1CC1)N1CCN(Cc2ccccc2)CC1` the “hERG current change (%, negative = inhibition) at 10uM” value was -32.1%. `CCCCOC(=O)Cn1c(=N)n(CCN(CC)CC)c2ccccc21` was tested, and the “hERG current change (%, negative = inhibition) at 10uM” value was -52.3%. With `CCCCCOc1ccc(NC(=O)CSc2cccc3cccnc23)cc1` the “hERG current change (%, negative = inhibition) at 10uM” value was 18.8%. With `O=C(NCCc1csc(-c2cccnc2)n1)c1ccc(Br)o1` the “hERG current change (%, negative = inhibition) at 10uM” value was -10.9%. With `Cc1cccc(Nc2ccc([N+](=O)[O-])cn2)c1` the “hERG current change (%, negative = inhibition) at 10uM” value was 10.9%. In the case of `O=C(CO)N/N=C/c1ccccc1F`, the “hERG current change (%, negative = inhibition) at 10uM” value is reported as 19.1%. `CC(=O)OC1(c2ccccc2)CCN(C)CC1(C)C.Cl` (centres unmarked) was tested, and the “hERG current change (%, negative = inhibition) at 10uM” value was 35.4%. For `CN(C)c1ccc(/C=C/C=N/Nc2nc(N3CCOCC3)nc(N3CCOCC3)n2)cc1`, the “hERG current change (%, negative = inhibition) at 10uM” value was 0.992%. With `CSc1c(CC(=O)Nc2ccccc2Cl)n(Cc2ccccc2)c2ccccc12` the “hERG current change (%, negative = inhibition) at 10uM” value was 8.86%. For `O=S(=O)(NCCOc1ccccc1Cl)c1ccc2oc3ccccc3c2c1`, the “hERG current change (%, negative = inhibition) at 10uM” value was 3.52%. With `CCOc1cc2[nH]c(=S)n(CCCN3CCOCC3)c(=O)c2cc1OCC` the “hERG current change (%, negative = inhibition) at 10uM” value was -18.5%. `C=CCn1c(=O)/c(=C\c2ccccn2)s/c1=C(/C#N)C(=O)NCC1CCCO1` (centres unmarked) was tested, and the “hERG current change (%, negative = inhibition) at 10uM” value was -3.51%. In the case of `CN(C)CCCNc1nc(-c2ccccc2)c2c(c1C#N)CC(C)(C)OC2`, the “hERG current change (%, negative = inhibition) at 10uM” value is reported as -57.4%.

From paper PMC4336329 (PLoS ONE, 2015)
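Note: peak tail current of the secondary pulse compared with the same well before compound.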
